From PubChem BioAssay (EPA / NIEHS)
Inconclusive results are not listed. Active and inactive are the calls of the source. How the source made its calls, unless noted: active means hit-call score of the fitted dose curve at least 0.9, where 1 is the maximum; inactive means score below 0.9.

Legend:
[1] = target: CCAAT/enhancer-binding protein beta (Homo sapiens) (UniProt P17676); assay: ATG_C_EBP_CIS: Attagene CIS-FACTORIAL HepG2 Assay for human CCAAT/Enhancer Binding Protein (C/EBP) beta (AID 2282927); conditions: HepG2 Attagene cis-factorial transcription factor reporter; actives raise or lower the signal
Summary of the method: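 Changes in reporter mRNA, rather than exogenous chimeric receptor activity, reflect native C/EBP signalling in transfected HepG2 cells dosed for 24 h; transcripts are detected by RT-PCR and capillary electrophoresis.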

[2] = target: Transcription factor E2F1 (Homo sapiens) (UniProt Q01094); assay: ATG_E2F_CIS: Attagene CIS-FACTORIAL HepG2 Assay for human E2F Transcription Factor 1 (AID 2282935); conditions: HepG2 Attagene cis-reporter, E2F reporter RNA transcripts; actives raise or lower the signal
Summary of the method: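 Fluorescent RT-PCR products, digested with HpaI for 2 h at 37 C, are separated by capillary electrophoresis. Source RNA comes from transfected HepG2 cultures treated for 24 h.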

[3] = ATG_GATA_CIS: Attagene CIS-FACTORIAL HepG2 Assay for human GATA Binding Protein (AID 2282944); conditions: HepG2 GATA cis-element reporter, Attagene multiplex mRNA; actives raise or lower the signal
Summary of the method: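 Transient MRTU transfection, HepG2, 24 h compound exposure. Total RNA → oligo(dT) RT → PCR → 6-FAM primer extension → HpaI cut → CE. Bidirectional fit vs DMSO.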

[4] = target: Hypoxia-inducible factor 1-alpha (Homo sapiens) (UniProt Q16665); assay: ATG_HIF1a_CIS: Attagene CIS-FACTORIAL HepG2 Assay for human Hypoxia Inducible Factor 1 (HIF1A) (AID 2282951); conditions: HepG2 Attagene cis-factorial HIF1a reporter transcription; actives raise or lower the signal
Summary of the method: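 Cis-element reporter constructs were transiently transfected into HepG2 cells, which were treated for 24 h; reporter RNA was reverse-transcribed, amplified, labelled and resolved by capillary electrophoresis.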

[5] = target: Hepatocyte nuclear factor 6 (Homo sapiens) (UniProt Q9UBC0); assay: ATG_HNF6_CIS: Attagene CIS-FACTORIAL HepG2 Assay for human Hepatocyte Nuclear Factor 6 (HNF6) (AID 2282952); conditions: HepG2 Attagene cis-factorial HNF6 reporter transcription; actives raise or lower the signal
Summary of the method: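 Readout: fluorescent reporter-transcript fragments resolved by capillary electrophoresis after RT-PCR, reflecting endogenous factor activity in transfected HepG2. Exposure 24 h. Gain or loss of signal fitted bidirectionally against DMSO.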

[6] = target: Heat shock factor protein 1 (Homo sapiens) (UniProt Q00613); assay: ATG_HSE_CIS: Attagene CIS-FACTORIAL HepG2 Assay for human Heat Shock Transcription Factor 1 (HSE) (AID 2282953); conditions: HepG2 HSE cis-reporter, Attagene RNA transcription; actives raise or lower the signal
Summary of the method: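 HepG2, transient MRTU transfection, cis-promoter reporters (endogenous TF activity). 24 h compound. RNA → oligo(dT) RT → PCR → 6-FAM primer extension → HpaI cut → CE. Bidirectional fit vs DMSO.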

[7] = ATG_PXRE_CIS: Attagene CIS-FACTORIAL HepG2 Assay for human Pregnane X Receptor Element (PXRE) (AID 2282957); conditions: HepG2 Attagene CIS-FACTORIAL PXRE reporter, mRNA; actives raise or lower the signal
Summary of the method: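 Read-out: fluorescence of reporter-specific RT-PCR products resolved by capillary electrophoresis, fitted bidirectionally relative to DMSO. Human HepG2 liver cells carried transfected cis-promoter reporter units and were exposed to chemicals for 24 h.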

[8] = target: Transcription factor Sp1 (Homo sapiens) (UniProt P08047); assay: ATG_Sp1_CIS: Attagene CIS-FACTORIAL HepG2 Assay for human Specificity Protein 1 (Sp1) (AID 2282961); conditions: HepG2 Sp1 cis-reporter transcription, actives raise or lower the signal
Summary of the method: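 Chemicals are dosed onto HepG2 cells transfected with multiple cis-promoter reporter constructs, and after 24 h reporter RNA is reverse-transcribed, PCR-amplified and resolved by capillary electrophoresis for fluorescence quantitation; activity is scored up or down against DMSO.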

[9] = target: Signal transducer and activator of transcription 3 (Homo sapiens) (UniProt P40763); assay: ATG_STAT3_CIS: Attagene CIS-FACTORIAL HepG2 Assay for human Signal Transducer and Activator of Transcription 3 (STAT3) (AID 2282963); conditions: HepG2, Attagene cis-factorial STAT3 reporter transcription; actives raise or lower the signal
Summary of the method: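 Cis-factorial format: endogenous transcription factors in HepG2 drive transfected reporter units. After 24 h treatment, reporter RNA was reverse-transcribed, amplified, FAM-labelled and HpaI-digested before CE analysis; activity scored in both directions against DMSO.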

[10] = ATG_TAL_CIS: Attagene CIS-FACTORIAL HepG2 Assay for human TAL Basal Promoter (AID 2282966); conditions: HepG2 Attagene cis-factorial TAL promoter reporter; actives raise or lower the signal;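 further: background control endpoint measuring basal TAL promoter reporter mRNA not a specific factor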
Summary of the method: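 HepG2, transient MRTU transfection, 24 h compound exposure; RNA → oligo(dT) RT → PCR → 6-FAM primer extension → HpaI digest → CE fluorescence. Bidirectional curve fit vs DMSO. Background-control readout.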

[11] = target: X-box-binding protein 1 (Homo sapiens) (UniProt P17861); assay: ATG_Xbp1_CIS: Attagene CIS-FACTORIAL HepG2 Assay for human X-box Binding Protein 1 (XBP1) (AID 2282972); conditions: HepG2 XBP1 cis-element reporter, Attagene multiplex; actives raise or lower the signal
Summary of the method: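 Reporter transcripts were quantified by RT-PCR with fluorescent primer extension and capillary electrophoresis after 24 h chemical exposure. Cells: transiently transfected HepG2 carrying cis-regulated reporter constructs; data fitted bidirectionally relative to DMSO.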

[12] = ATG_M_06_TRANS: Attagene TRANS-FACTORIAL HepG2 Assay for M06 Transcription Factor (Internal Marker) (AID 2282983; active means hit-call score of the fitted dose curve at least 0.9, where 1 is the maximum); conditions: HepG2 Attagene TRANS M06 internal marker reporter
Summary of the method: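 Read-out: fluorescent reporter cDNA fragments resolved by capillary electrophoresis after RT-PCR and HpaI cut. Source cells were HepG2 carrying transfected multi-reporter GAL4 constructs, dosed 24 h. Increase over DMSO control analysed.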

[13] = target: Transcriptional activator Myb (Homo sapiens) (UniProt P10242); assay: ATG_Myb_CIS: Attagene CIS-FACTORIAL HepG2 Assay for human Myeloblastosis (Myb) Proto-Oncogene Transcription Factor (AID 2282986); conditions: HepG2 Attagene CIS-FACTORIAL Myb reporter transcription; actives raise or lower the signal
Summary of the method: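 Using HepG2 liver cells bearing transiently transfected cis-promoter reporter constructs, the assay measures induction or loss of reporter mRNA after 24 hours of dosing. Detection used fluorescently labeled RT-PCR products separated by capillary electrophoresis.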

[14] = ATG_NFI_CIS: Attagene CIS-FACTORIAL HepG2 Assay for human Nuclear Factor I (NFI) (AID 2282989); conditions: HepG2 cis-regulatory reporter, NFI response element transcription; actives raise or lower the signal
Summary of the method: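 Transient MRTU transfection of HepG2 → 24 h chemical dosing → total RNA, oligo(dT) RT → PCR, 6-FAM primer extension, HpaI cut → capillary electrophoresis. Endpoint fitted bidirectionally relative to DMSO.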

[15] = target: Myc proto-oncogene protein (Homo sapiens) (UniProt P01106); assay: ATG_Myc_CIS: Attagene CIS-FACTORIAL HepG2 Assay for human Myelocytomatosis (Myc) Proto-Oncogene Transcription Factor (AID 2282990); conditions: HepG2, Attagene cis-reporter transcription factor activity; actives raise or lower the signal
Summary of the method: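 Cells of the HepG2 human liver line bear multiple cis-driven reporter transcription units. Reporter mRNA after 24 h exposure is reverse-transcribed, amplified, labelled and resolved by capillary electrophoresis, with gain- or loss-of-signal fitting relative to DMSO.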

[16] = ATG_NRF2_ARE_CIS: Attagene CIS-FACTORIAL HepG2 Assay for human Nuclear Factor Erythroid 2 Related Factor 2 (NFR2) response to Antioxidant Response Elements (ARE) (AID 2282992); conditions: HepG2 Attagene ARE/NRF2 reporter, transcription factor activity; actives raise or lower the signal
Summary of the method: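 Endogenous transcription factor activity read out as reporter transcript levels (RT-PCR plus capillary electrophoresis, fluorescence) in transiently transfected HepG2 cells. Measured at 24 h after dosing; gain or loss of signal fitted versus DMSO.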

[17] = ATG_VDRE_CIS: Attagene CIS-FACTORIAL HepG2 Assay for human Vitamin D Receptor Element (VDRE) (AID 2282968); conditions: HepG2 VDRE cis-reporter transcription, actives raise or lower the signal
Summary of the method: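 Measures endogenous factor activity through cis-element-driven reporter transcripts in transiently transfected HepG2. Cells are treated 24 h; reporter mRNA is quantified by RT-PCR and capillary electrophoresis; fitting is bidirectional.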

[18] = target: Cellular tumor antigen p53 (Homo sapiens) (UniProt P04637); assay: ATG_p53_CIS: Attagene CIS-FACTORIAL HepG2 Assay for human p53 Transcription Factor (AID 2282994); conditions: HepG2 p53 cis-element reporter, Attagene mRNA; actives raise or lower the signal
Summary of the method: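 Endogenous p53 activity read in transiently transfected HepG2 from a cis-element-driven reporter transcript after 24 h exposure. RNA reverse-transcribed, PCR-amplified, fluorescently labelled and sized by capillary electrophoresis; gain or loss fitted against DMSO baseline.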

[19] = target: Cellular tumor antigen p53 (Homo sapiens) (UniProt P04637); assay: TOX21_p53_BLA_p2_ratio: Tox21 HCT-116 p53 Agonism Beta-lactamase Assay, Ratio, Phase 2 (AID 2283592; active means hit-call score of the fitted dose curve at least 0.9, where 1 is the maximum)
Summary of the method: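 Readout: blue/green (460/530 nm) FRET emission ratio after 2 h CCF4-AM loading at room temperature, excitation 405 nm. HCT116 p53 bla cells, 16 h compound exposure at 37C, 5% CO2; agonist direction fitted against DMSO baseline.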

[20] = ATG_Sox_CIS: Attagene CIS-FACTORIAL HepG2 Assay for human SRY-box transcription factor (SOX) (AID 2282960); conditions: HepG2 Attagene cis-factorial SOX reporter, mRNA; actives raise or lower the signal
Summary of the method: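 Fluorescence-labelled cDNA fragments from reporter transcripts, sized by CE, give the signal. Cells: HepG2, transiently transfected with cis-regulated reporter units. Exposure 24 h; DMSO negative control; bidirectional curve fitting.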

Measured: AC50

Myc proto-oncogene protein (Homo sapiens), sequence (P01106 whole entry, looked up): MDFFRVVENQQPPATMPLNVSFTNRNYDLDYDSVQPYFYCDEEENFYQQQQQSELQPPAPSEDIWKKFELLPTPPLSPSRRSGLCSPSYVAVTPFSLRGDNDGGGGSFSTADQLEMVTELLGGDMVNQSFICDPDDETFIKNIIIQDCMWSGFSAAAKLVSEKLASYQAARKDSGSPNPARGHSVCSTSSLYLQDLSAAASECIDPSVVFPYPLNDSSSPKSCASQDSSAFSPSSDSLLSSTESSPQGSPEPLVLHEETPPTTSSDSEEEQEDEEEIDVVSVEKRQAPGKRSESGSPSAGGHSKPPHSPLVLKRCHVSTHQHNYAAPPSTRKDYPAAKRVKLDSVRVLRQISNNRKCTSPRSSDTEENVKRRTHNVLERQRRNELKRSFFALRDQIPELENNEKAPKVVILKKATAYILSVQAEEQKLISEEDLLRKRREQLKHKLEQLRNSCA
CCAAT/enhancer-binding protein beta (Homo sapiens), sequence (P17676 whole entry, looked up): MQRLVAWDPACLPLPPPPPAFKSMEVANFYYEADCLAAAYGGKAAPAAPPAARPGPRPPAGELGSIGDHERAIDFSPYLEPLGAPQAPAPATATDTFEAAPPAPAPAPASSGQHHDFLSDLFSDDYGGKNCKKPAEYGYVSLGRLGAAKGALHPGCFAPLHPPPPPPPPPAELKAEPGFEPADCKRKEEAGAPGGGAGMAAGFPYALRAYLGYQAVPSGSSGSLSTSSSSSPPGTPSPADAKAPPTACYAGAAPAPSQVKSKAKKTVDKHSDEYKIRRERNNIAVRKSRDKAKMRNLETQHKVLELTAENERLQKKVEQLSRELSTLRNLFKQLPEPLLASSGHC
Heat shock factor protein 1 (Homo sapiens), sequence (Q00613 whole entry, looked up): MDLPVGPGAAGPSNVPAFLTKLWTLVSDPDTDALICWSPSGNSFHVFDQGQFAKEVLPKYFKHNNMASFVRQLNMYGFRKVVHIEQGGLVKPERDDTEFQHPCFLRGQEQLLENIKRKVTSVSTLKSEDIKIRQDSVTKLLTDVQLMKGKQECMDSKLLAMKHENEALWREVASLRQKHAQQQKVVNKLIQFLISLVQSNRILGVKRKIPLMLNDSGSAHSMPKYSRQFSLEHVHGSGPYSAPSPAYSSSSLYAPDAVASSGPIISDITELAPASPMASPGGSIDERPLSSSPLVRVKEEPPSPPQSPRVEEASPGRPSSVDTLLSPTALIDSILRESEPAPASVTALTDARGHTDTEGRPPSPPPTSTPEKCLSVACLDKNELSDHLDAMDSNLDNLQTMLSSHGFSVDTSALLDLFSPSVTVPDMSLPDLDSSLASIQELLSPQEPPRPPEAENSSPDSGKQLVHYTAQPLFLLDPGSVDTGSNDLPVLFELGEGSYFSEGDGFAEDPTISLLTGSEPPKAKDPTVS
X-box-binding protein 1 (Homo sapiens), sequence (P17861 whole entry, looked up): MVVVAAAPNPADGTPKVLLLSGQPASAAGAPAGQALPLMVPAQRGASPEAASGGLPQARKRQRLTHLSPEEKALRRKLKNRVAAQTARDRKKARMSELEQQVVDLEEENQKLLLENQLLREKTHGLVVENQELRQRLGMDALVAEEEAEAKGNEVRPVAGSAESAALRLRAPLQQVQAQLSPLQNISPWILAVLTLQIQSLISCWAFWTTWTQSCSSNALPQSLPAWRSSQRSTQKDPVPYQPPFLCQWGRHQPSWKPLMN
Hypoxia-inducible factor 1-alpha (Homo sapiens), sequence (Q16665 whole entry, looked up): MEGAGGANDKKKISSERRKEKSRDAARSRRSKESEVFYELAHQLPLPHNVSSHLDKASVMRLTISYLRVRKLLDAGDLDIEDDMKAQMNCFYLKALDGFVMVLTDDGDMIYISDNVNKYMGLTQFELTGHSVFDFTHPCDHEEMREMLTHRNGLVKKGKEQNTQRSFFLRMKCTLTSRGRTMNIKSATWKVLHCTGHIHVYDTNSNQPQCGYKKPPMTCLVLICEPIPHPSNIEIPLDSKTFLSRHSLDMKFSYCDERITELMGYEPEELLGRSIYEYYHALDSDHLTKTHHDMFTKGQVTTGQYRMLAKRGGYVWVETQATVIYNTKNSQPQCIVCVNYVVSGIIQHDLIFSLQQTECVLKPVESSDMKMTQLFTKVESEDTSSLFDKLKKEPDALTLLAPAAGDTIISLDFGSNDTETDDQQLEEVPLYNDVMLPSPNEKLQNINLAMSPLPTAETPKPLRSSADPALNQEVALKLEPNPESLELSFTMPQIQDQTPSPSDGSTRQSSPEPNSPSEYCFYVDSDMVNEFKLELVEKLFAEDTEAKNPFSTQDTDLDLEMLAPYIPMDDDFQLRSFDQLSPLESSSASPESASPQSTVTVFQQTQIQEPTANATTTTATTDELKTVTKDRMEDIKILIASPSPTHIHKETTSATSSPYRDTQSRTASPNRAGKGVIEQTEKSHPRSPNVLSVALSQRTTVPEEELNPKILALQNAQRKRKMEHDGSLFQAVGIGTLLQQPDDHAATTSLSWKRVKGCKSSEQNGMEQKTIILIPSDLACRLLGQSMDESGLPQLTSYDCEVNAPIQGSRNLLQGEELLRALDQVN
Transcription factor E2F1 (Homo sapiens), sequence (Q01094 whole entry, looked up): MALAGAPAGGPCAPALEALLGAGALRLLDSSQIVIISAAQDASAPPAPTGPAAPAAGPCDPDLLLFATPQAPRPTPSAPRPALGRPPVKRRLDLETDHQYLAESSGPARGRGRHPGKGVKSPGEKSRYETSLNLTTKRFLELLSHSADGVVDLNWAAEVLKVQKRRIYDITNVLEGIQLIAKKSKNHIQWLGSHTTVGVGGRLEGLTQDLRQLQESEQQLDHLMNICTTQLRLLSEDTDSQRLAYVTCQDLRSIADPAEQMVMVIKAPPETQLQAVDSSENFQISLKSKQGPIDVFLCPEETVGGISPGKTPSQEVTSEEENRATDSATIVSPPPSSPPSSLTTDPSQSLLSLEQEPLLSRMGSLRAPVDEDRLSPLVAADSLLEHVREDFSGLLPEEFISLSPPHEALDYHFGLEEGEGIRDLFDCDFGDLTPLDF
Transcription factor Sp1 (Homo sapiens), sequence (P08047 whole entry, looked up): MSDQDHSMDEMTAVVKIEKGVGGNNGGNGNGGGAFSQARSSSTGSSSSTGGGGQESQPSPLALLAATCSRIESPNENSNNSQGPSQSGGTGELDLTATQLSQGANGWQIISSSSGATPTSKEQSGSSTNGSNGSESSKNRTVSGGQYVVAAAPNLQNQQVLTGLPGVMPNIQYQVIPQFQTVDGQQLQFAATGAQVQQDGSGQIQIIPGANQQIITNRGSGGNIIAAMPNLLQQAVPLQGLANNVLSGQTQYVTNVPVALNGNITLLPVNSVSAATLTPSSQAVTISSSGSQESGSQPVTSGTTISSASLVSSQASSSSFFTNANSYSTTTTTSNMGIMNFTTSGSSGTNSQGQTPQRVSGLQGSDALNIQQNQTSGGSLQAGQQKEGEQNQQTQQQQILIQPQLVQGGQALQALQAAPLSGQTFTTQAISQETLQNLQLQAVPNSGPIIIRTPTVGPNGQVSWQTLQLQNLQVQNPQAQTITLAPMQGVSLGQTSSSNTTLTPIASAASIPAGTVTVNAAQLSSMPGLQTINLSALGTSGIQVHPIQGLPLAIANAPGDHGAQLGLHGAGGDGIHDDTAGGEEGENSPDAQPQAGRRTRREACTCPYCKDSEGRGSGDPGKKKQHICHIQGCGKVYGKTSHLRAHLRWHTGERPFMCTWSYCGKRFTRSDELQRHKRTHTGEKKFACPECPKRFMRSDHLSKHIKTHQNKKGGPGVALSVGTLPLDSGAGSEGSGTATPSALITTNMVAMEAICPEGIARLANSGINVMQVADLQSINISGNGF
Cellular tumor antigen p53 (Homo sapiens), sequence (P04637 whole entry, looked up): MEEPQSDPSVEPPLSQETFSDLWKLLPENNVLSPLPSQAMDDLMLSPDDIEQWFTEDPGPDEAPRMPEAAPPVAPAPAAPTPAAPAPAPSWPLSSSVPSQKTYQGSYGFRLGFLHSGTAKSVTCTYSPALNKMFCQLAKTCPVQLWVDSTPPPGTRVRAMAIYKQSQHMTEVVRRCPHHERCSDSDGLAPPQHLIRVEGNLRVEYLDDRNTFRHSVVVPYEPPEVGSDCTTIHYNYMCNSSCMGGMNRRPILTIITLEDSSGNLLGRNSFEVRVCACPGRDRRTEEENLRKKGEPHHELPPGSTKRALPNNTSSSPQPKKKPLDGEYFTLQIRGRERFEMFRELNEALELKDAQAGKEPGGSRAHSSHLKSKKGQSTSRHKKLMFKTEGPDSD
Signal transducer and activator of transcription 3 (Homo sapiens), sequence (P40763 whole entry, looked up): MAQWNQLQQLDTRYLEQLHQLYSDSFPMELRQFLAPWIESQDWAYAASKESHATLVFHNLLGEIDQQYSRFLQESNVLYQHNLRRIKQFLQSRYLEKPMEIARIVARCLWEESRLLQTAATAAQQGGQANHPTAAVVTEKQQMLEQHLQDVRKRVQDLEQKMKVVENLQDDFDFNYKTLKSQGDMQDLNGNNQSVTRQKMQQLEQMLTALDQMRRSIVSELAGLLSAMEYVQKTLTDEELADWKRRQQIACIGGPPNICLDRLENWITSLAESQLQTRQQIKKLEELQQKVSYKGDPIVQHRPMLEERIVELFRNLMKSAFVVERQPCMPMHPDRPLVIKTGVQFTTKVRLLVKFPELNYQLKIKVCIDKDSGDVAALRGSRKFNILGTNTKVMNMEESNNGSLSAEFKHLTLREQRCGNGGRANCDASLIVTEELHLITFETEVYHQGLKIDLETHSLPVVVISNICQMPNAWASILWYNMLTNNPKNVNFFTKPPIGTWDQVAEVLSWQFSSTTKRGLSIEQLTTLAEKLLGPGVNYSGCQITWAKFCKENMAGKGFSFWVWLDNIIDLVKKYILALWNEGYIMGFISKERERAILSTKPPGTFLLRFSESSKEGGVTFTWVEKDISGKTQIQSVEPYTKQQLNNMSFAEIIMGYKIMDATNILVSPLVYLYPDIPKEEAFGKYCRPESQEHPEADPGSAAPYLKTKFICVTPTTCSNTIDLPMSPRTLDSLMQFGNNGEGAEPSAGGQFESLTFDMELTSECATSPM

Cc1cc(O)cc(C)c1Cl
active: [4] 48.4 µM | [8] 109 µM | [16] 22.5 µM
not listed: [17] | [18] | [19] | [20]
inactive: all other assays above

Clc1ccc(Sc2cc(Cl)c(Cl)cc2Cl)cc1
active: [7] 5.97 µM
not listed: [3] | [6] | [10] | [13] | [20]
inactive: all other assays above

CCCOCCC
not listed: [3] | [11]
inactive: all other assays above

CCCC(=O)OC
not listed: [7] | [10] | [11] | [20]
inactive: all other assays above

CCCCOC(=O)COc1ccc(Cl)cc1Cl
not listed: [3] | [7] | [8] | [12]
inactive: all other assays above

CC(C)=CCOC(=O)c1ccccc1
not listed: [2] | [7] | [9] | [10]
inactive: all other assays above

CC(=O)CCc1ccccc1
not listed: [8] | [12] | [13]
inactive: all other assays above

COC(=O)[C@]1(C)CCC[C@@]2(C)[C@H]1CC=C1C=C(C(C)C)CC[C@@H]12
active: [3] 173 µM | [6] 26.4 µM | [7] 3.48 µM | [10] 52.4 µM | [17] 26.4 µM | [16] 32.2 µM
not listed: [11]
inactive: all other assays above
